Laboratory results: PubChem BioAssay AID504757 (Sanford-Burnham Center for Chemical Genomics, 2011)
Some of the results follow. Activity calls are given as the source filed them. Cut-off read from the data, not from the text of the source: active = inhibition above about 39%; inactive = the rest.

molecular target: Cysteine protease ATG4B (Homo sapiens) (UniProt Q9Y4P1); assay: re-tested blockers of ATG4B cleavage activity – biochemical, fluorescence, single concentration, confirmation (AID 504757); settings: ATG4B protease fluorescent substrate cleavage assay; at 8.33 µM; stronger effect = higher value
Sequence (Q9Y4P1 whole entry, looked up): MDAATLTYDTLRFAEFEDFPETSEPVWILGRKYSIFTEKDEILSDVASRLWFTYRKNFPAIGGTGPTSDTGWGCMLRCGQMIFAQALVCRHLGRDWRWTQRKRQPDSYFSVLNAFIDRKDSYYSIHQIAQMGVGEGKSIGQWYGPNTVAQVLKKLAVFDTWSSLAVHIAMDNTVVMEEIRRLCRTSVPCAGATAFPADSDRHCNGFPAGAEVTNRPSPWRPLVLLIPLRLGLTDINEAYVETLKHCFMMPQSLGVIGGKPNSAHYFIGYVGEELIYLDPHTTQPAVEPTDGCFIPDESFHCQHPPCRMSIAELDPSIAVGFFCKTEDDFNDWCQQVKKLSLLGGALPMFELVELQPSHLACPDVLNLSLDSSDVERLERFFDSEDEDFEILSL

inhibition, active:
FC(F)(F)Oc1ccc(NC(=S)NCc2ccccc2)cc1 71.7%
COc1ccc(/C=C2\CCc3ccccc3C2=O)c(OC)c1OC 90.7%
O=C1Nc2cc(Cl)c(Cl)cc2N(O)N1c1cc(Cl)cc(Cl)c1 64.3%
CCCC1=Nc2cc(C(=O)NCc3ccco3)ccc2Sc2ccccc21 54.3%
CC(=O)Nc1ccc(C(=O)Nc2nc(-c3cc(C)n(Cc4ccccc4)c3C)cs2)cc1 62.7%
O=C(O)C(c1ccccc1)N1C(=O)/C(=C\c2ccc(-c3cccc(Cl)c3)o2)SC1=S (stereo unspecified) 38.8%
COc1ccc(/C=C2/SC(=O)N(CCCCCC(=O)Nc3ccccc3C(=O)O)C2=S)cc1 56.7%
CCOC(=O)c1c(-c2ccccc2)oc2cc(Br)c(O)c(C=O)c12 79%
Cc1ccc(N=C2NC(=O)/C(=C/C=C/c3ccco3)S2)cc1C 66.8%
OC(CNCc1ccc(Cl)c(Cl)c1)c1ccccc1 (stereo unspecified) 73.9%
Clc1ccccc1CSc1nnc(-c2ccco2)c(-c2ccco2)n1 64.1%
NC(=O)c1sc2nc3c(c(-c4ccccc4)c2c1N)CCC3 57.5%
Cc1ccc(CSc2nc(-c3ccccc3)c(C#N)c(=O)[nH]2)cc1 54.3%
Cc1ccc(-n2c(SCC(=O)N/N=C/C=C/c3ccccc3[N+](=O)[O-])nc3ccccc3c2=O)cc1 46.6%
CCc1ccc2c(c1)C(c1ccc([N+](=O)[O-])cc1)=NNC(c1ccccc1)=N2 51.2%
CN(C)Cc1ccc(F)cc1Sc1cc(Cl)ccc1Cl 67.4%
CCOC(=O)C(C)Sc1nc2ccccc2c(=O)n1CC1CCCCC1 (stereo unspecified) 54.5%
Cc1ccc(-c2cc(C(=O)N3CCc4ccccc4C3)no2)cc1 66.7%
COC(=O)N/N=C/c1cn(CCCOc2ccc(C)cc2)c2ccccc12 64.9%
O=C(O)CCn1cc(/C=C/C(=O)c2ccc(Cl)cc2)c(-c2cccc(Br)c2)n1 56.8%
CCCOc1ccc2c3c(c(=O)oc2c1OCCC)CCC3 60.3%
